Values joined by “and” are separate entries in the source; they are usually repeats but may differ in a detail not shown here. Equal values may be shown once. Out of some 5,500 compounds screened, about 2,000 (36%) were called active. Inconclusive results (about 18%) are left out. Rule as the data show it: active = normalized growth mostly below about 0.91 (no sharp cut-off); inconclusive = no clear call, values can overlap the other calls; inactive = mostly above about 0.92. The list shows a part of the results.
Experiment: chemical genetic growth profiling, strain panel (AID 1159580);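 also: tested at 20 µM; growth read once vehicle control cultures reached saturation at 30 °C; 1 = growth at the plate median or of vehicle wells; lower values mean less growth of the strain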
Conditions: S. cerevisiae deletion strains, growth OD

Measured: normalized growth

C[C@](N)(Cc1ccc(O)c(O)c1)C(=O)O
inactive: locus YAL013W, strain DEP1, hits give low values 0.962 | locus YAL021C, strain ccr4, hits give low values 0.999 | locus YAL026C, strain drs2, hits give low values 0.968 | locus YAL030W, strain snc1, hits give low values 0.967 | locus YBL061C, strain skt5, hits give low values 0.971 | locus YBR009C, strain hhf1, hits give low values 0.964 | locus YBR021W, strain FUR4, hits give low values 1.03 | locus YBR023C, strain chs3, hits give low values 0.957 | locus YBR171W, strain sec66, hits give low values 0.951 | locus YBR229C, strain ROT2, hits give low values 0.951 | locus YBR231C, strain swc5, hits give low values 0.974 | locus YBR279W, strain paf1, hits give low values 0.96 | locus YCL011C, strain gbp2, hits give low values 0.912 | locus YCL016C, strain dcc1, hits give low values 0.92 | locus YCL029C, strain bik1, hits give low values 0.995 | locus YCL061C, strain MRC1, hits give low values 0.966 | locus YCL069W, strain vba3, hits give low values 0.982 | locus YCR088W, strain abp1, hits give low values 0.991 | locus YDL005C, strain med2, hits give low values 0.991 | locus YDL035C, strain GPR1, hits give low values 0.91 | locus YDL040C, strain nat1, hits give low values 0.989 | locus YDL074C, strain BRE1, hits give low values 1.01 | locus YDL101C, strain DUN1, hits give low values 0.987 | locus YDL134C, strain PPH21, hits give low values 0.974 | locus YDL185W, strain tfp1, hits give low values 0.988 | locus YDL192W, strain arf1, hits give low values 0.974 | locus YDR001C, strain nth1, hits give low values 0.971 | locus YDR069C, strain doa4, hits give low values 0.936 | locus YDR101C, strain arx1, hits give low values 1.01 | locus YDR137W, strain rgp1, hits give low values 0.945 | locus YDR150W, strain NUM1, hits give low values 0.943 | locus YDR159W, strain sac3, hits give low values 1 | locus YDR162C, strain NBP2, hits give low values 0.911 | locus YDR195W, strain ref2 0.984 | locus YDR297W, strain sur2, hits give low values 0.963 | locus YDR318W, strain mcm21, hits give low values 0.993 | locus YDR334W, strain swr1, hits give low values 0.92 | locus YDR335W, strain msn5, hits give low values 0.961 | locus YDR388W, hits give low values 1.01 | locus YDR392W, strain spt3, hits give low values 0.886 | locus YDR502C, strain sam2, hits give low values 1 | locus YEL003W, strain gim4, hits give low values 0.992 | locus YEL037C, strain rad23, hits give low values 0.977 | locus YEL061C, strain CIN8 (second series), hits give low values 0.977 | locus YEL061C, strain CIN8, hits give low values 0.978 | locus YER015W, strain faa2, hits give low values 0.965 | locus YER016W, strain bim1, hits give low values 0.987 | locus YER110C, hits give low values 0.971 | locus YER111C, strain swi4, hits give low values 0.995 | locus YER155C, strain BEM2 (second series), hits give low values 0.986 | locus YER155C, strain BEM2, hits give low values 1.02 | locus YER167W, strain BCK2, hits give low values 0.961 | locus YFR010W, strain ubp6, hits give low values 0.939 | locus YGL078C, strain dbp3, hits give low values 0.984 | locus YGL086W, strain mad1, hits give low values 0.958 | locus YGL167C, strain pmr1, hits give low values 0.954 | locus YGL173C, strain kem1, hits give low values 0.941 | locus YGL227W, strain vid30, hits give low values 0.979 | locus YGL240W, strain doc1, hits give low values 0.998 | locus YGL248W, strain PDE1, hits give low values 0.958 | locus YGL253W, strain hxk2, hits give low values 0.981 | locus YGR078C, strain PAC10, hits give low values 0.907 | locus YGR135W, strain pre9, hits give low values 0.973 | locus YGR229C, strain SMI1, hits give low values 0.917 | locus YGR252W, strain gcn5, hits give low values 0.908 | locus YHR013C, strain ard1, hits give low values 0.894 | locus YHR027C, strain rpn1, hits give low values 0.95 | locus YHR030C, strain SLT2, hits give low values 0.981 and 1.04 | locus YHR079C, strain IRE1 (second series), hits give low values 1 | locus YHR079C, strain IRE1, hits give low values 1.05 | locus YHR094C, strain hxt1, hits give low values 0.999 | locus YHR129C, strain ARP1, hits give low values 0.985 | locus YHR142W, strain chs7, hits give low values 0.913 | locus YHR200W, strain rpn10, hits give low values 0.981 | locus YIL066C, strain RNR3, hits give low values 0.882 | locus YIL073C, strain SPO22, hits give low values 0.793 | locus YIL125W, strain kgd1, hits give low values 0.99 | locus YIR030C, strain dcg1, hits give low values 0.987 | locus YJL092W, strain hpr5, hits give low values 0.966 | locus YJL095W, strain BCK1 (second series), hits give low values 0.965 | locus YJL095W, strain BCK1, hits give low values 1.02 | locus YJL115W, strain asf1, hits give low values 0.953 | locus YJL129C, strain trk1, hits give low values 0.973 | locus YJL134W, strain LCB3, hits give low values 0.976 | locus YJL154C, strain vps35, hits give low values 0.974 | locus YJL164C, strain tpk1, hits give low values 0.979 | locus YJL166W, strain qcr8, hits give low values 0.927 | locus YJL168C, strain set2, hits give low values 0.995 | locus YJL187C, strain SWE1 (second series), hits give low values 0.985 | locus YJL187C, strain SWE1, hits give low values 0.978 | locus YJR043C, strain POL32, hits give low values 0.967 | locus YJR066W, strain TOR1, hits give low values 0.99
